Assay results: PubChem BioAssay (NCI)
About 79,000 compounds went through this panel and 15% of them were active in at least one assay; those are over-represented in the sample as a whole. Calls of active or inactive are those of the source. Rule as the data show it: active = growth inhibition above about 70%; inactive = the rest.

Key:
[1] = NCI Yeast Anticancer Drug Screen. Data for the rad52 strain (AID 147);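 also: 0% = growth of vehicle-treated control cultures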; settings: S. cerevisiae rad52 mutant growth inhibition, stronger effect = higher value
Summary of the method: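 Compounds are applied to a genetically defined yeast strain lacking normal DNA damage repair, and inhibition of growth is expressed relative to cultures given vehicle only.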

[2] = NCI Yeast Anticancer Drug Screen. Data for the wt1 strain (AID 149);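 also: 0% = growth of vehicle-treated wt1 cultures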; settings: S. cerevisiae wt1 strain (SPY 50644) growth inhibition, stronger effect = higher value
Summary of the method: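 Vehicle-normalised growth inhibition; strain wt1; compound exposure.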

[3] = NCI Yeast Anticancer Drug Screen. Data for the rad50EPP+ strain (AID 151);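 also: 0% = growth of vehicle-treated control cultures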; settings: S. cerevisiae rad50 mutant strain, stronger effect = higher value
Summary of the method: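 Compounds were applied to the rad50EPP+ yeast strain, which bears a defined DNA repair alteration, and growth inhibition was determined relative to vehicle-treated cultures.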

[4] = NCI Yeast Anticancer Drug Screen. Data for the mgt1 strain (AID 153); settings: S. cerevisiae mgt1 mutant growth inhibition, stronger effect = higher value
Summary of the method: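 Strain: mgt1 yeast, one of a set carrying defined DNA damage repair or cell cycle control alterations. Compound-treated growth compared with vehicle.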

[5] = NCI Yeast Anticancer Drug Screen. Data for the rad50 strain (AID 155);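 also: 0% = growth of vehicle-only cultures of the same strain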; settings: S. cerevisiae rad50 strain growth inhibition, stronger effect = higher value
Summary of the method: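 A DNA repair-deficient yeast mutant serves as the test organism; compound-induced growth inhibition is calculated against vehicle-treated cells.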

[6] = NCI Yeast Anticancer Drug Screen. Data for the mec2-1 strain (AID 157); settings: S. cerevisiae mec2-1 strain, stronger effect = higher value
Summary of the method: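 Strain: mec2-1 (DNA repair/cell cycle alteration). Compound exposure, then growth measured; inhibition expressed relative to vehicle.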

[7] = NCI Yeast Anticancer Drug Screen. Data for the sgs1 mgt1 strain (AID 161);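 also: 0% = growth of cultures given vehicle only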; settings: S. cerevisiae sgs1 mgt1 strain, stronger effect = higher value
Summary of the method: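 Genetically altered yeast, compound exposure, growth inhibition relative to vehicle.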

[8] = NCI Yeast Anticancer Drug Screen. Data for the CLN2oe strain (AID 163);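 also: 0% = growth of vehicle-only control cultures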; settings: S. cerevisiae CLN2oe strain, stronger effect = higher value
Summary of the method: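 Growth of a genetically modified yeast strain is measured after compound exposure and compared with cultures given vehicle alone.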

[9] = NCI Yeast Anticancer Drug Screen. Data for the cln2 rad14 strain (AID 165);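 also: 0% = growth equal to vehicle treated cultures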; settings: S. cerevisiae cln2 rad14 strain, stronger effect = higher value
Summary of the method: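 Compounds are applied to the cln2 rad14 yeast strain, and growth is then compared with that of vehicle-treated cultures to give inhibition.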

[10] = NCI Yeast Anticancer Drug Screen. Data for the bub3 strain (AID 167); settings: S. cerevisiae bub3 mutant strain, stronger effect = higher value
Summary of the method: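 Inhibition values come from growth of compound-treated mutant yeast normalised to vehicle-treated controls.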

[11] = NCI Yeast Anticancer Drug Screen. Data for the wt2 strain (AID 169);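 also: 0% = growth of vehicle-treated yeast cultures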; settings: S. cerevisiae wt2 strain growth inhibition, stronger effect = higher value
Summary of the method: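 This strain belongs to a panel of yeast strains with defined genetic alterations in DNA damage repair or cell cycle control. Compounds are applied, and growth inhibition is measured against vehicle-treated cultures.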

[12] = NCI Yeast Anticancer Drug Screen. Data for the mlh1 strain (AID 171);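 also: 0% = growth of vehicle-treated control cultures of the same strain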; settings: S. cerevisiae mlh1 strain growth inhibition, stronger effect = higher value
Summary of the method: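 Growth of the mutant yeast strain after compound exposure, expressed as inhibition relative to vehicle-only controls.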

[13] = NCI Yeast Anticancer Drug Screen. Data for the sgs1 strain (AID 173);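 also: 0% = growth of vehicle-only control cultures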; settings: S. cerevisiae sgs1 mutant, stronger effect = higher value
Summary of the method: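 Growth of a yeast strain bearing a defined genetic alteration is measured after compound treatment. Inhibition is expressed relative to vehicle-only controls.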

[14] = NCI Yeast Anticancer Drug Screen. Data for the mlh1 rad18 strain (AID 175); settings: S. cerevisiae mlh1 rad18 strain growth inhibition, stronger effect = higher value
Summary of the method: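 Read-out is yeast growth inhibition, calculated against vehicle-only controls. The compound was applied to a strain engineered with DNA damage repair alterations.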

[15] = NCI Yeast Anticancer Drug Screen. Data for the rad18 strain (AID 177); settings: S. cerevisiae rad18 mutant growth inhibition, stronger effect = higher value
Summary of the method: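 Growth of the mutant yeast strain after compound exposure, normalised to vehicle-only cultures.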

[16] = at 5.0 µM (retest, dose inferred, filed as 0.5)
[17] = at 50.0 µM (retest, dose inferred, filed as 5.0)

Measured: growth inhibition

O=C(Nc1ccc(Cl)cc1)c1cc2cc(N=Nc3ccccc3Cl)ccc2oc1=O
inactive: [1]; at 1.2 µM 8% | [1]; at 3.7 µM 25% | [1]; at 11.0 µM 58% | [2]; at 1.2 µM 3% | [2]; at 3.7 µM 8% | [2]; at 11.0 µM 26% | [3]; at 1.2 µM 39% | [4]; at 1.2 µM 3% | [4]; at 3.7 µM 11% | [4]; at 11.0 µM 48% | [5]; at 1.2 µM 4% | [5]; at 3.7 µM 13% | [5]; [16] 54% | [5]; at 11.0 µM 38% | [5]; [17] 54% | [6]; at 1.2 µM 3% | [6]; at 3.7 µM 10% | [6]; [16] 7% | [6]; at 11.0 µM 40% | [6]; [17] 7% | [7]; [16] 25% | [7]; [17] 25% | [8]; at 1.2 µM 3% | [8]; at 3.7 µM 13% | [8]; at 11.0 µM 40% | [9]; [16] 12% | [9]; [17] 12% | [10]; at 1.2 µM -14% | [10]; at 3.7 µM -19% | [10]; [16] 13% | [10]; at 11.0 µM 26% | [10]; [17] 13% | [11]; at 1.2 µM 5% | [11]; at 3.7 µM 15% | [11]; at 11.0 µM 57% | [12]; at 1.2 µM 1% | [12]; at 3.7 µM 7% | [12]; at 11.0 µM 38% | [13]; at 1.2 µM 11% | [13]; at 3.7 µM 24% | [14]; [16] 23% | [14]; [17] 23% | [15]; at 1.2 µM 4% | [15]; at 3.7 µM 24% | [15]; at 11.0 µM 68%
active: [1]; at 33.0 µM 89% | [1]; at 100.0 µM 92% | [2]; at 33.0 µM 72% | [2]; at 100.0 µM 93% | [3]; at 3.7 µM 75% | [3]; at 11.0 µM 89% | [3]; at 33.0 µM 90% | [3]; at 100.0 µM 86% | [4]; at 33.0 µM 92% | [4]; at 100.0 µM 95% | [5]; at 33.0 µM 84% | [5]; at 50.0 µM 88.8% | [5]; at 100.0 µM 90% | [6]; at 33.0 µM 94% | [6]; at 50.0 µM 88.5% | [6]; at 100.0 µM 95% | [7]; at 50.0 µM 84.8% | [8]; at 33.0 µM 89% | [8]; at 100.0 µM 92% | [9]; at 50.0 µM 82.8% | [10]; at 33.0 µM 93% | [10]; at 50.0 µM 86.2% | [10]; at 100.0 µM 93% | [11]; at 33.0 µM 91% | [11]; at 100.0 µM 94% | [12]; at 33.0 µM 95% | [12]; at 100.0 µM 95% | [13]; at 11.0 µM 70% | [13]; at 33.0 µM 93% | [13]; at 100.0 µM 92% | [14]; at 50.0 µM 85.4% | [15]; at 33.0 µM 92% | [15]; at 100.0 µM 91%
